Sfp inh – qHTS Assay for Inhibitors of Bacillus subtilis Sfp phosphopantetheinyl transferase (PPTase); 4'-phosphopantetheinyl transferase ffp (Bacillus subtilis), Q9F4F7; Potency, µM, inactives show largest response in the series, negative = inhibition, hits mostly inhibitors; 310,000 tested, 3.5% active; Biochemical Sfp PPTase activity, qHTS; AID 1490, 2009;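 also: the enzyme is Sfp with the accession as filed and its product quenches rhodamine fluorescence; potency is read from the fitted curve at half-maximal effect; 0% = enzyme reaction without inhibitor and -100% = no enzyme wells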
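Compounds were incubated with enzyme (final 15 nM) for 15 min at room temperature before substrate addition started the reaction. Fluorescence at 525 nm excitation, 598 nm emission was recorded immediately and after 30 minutes.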
miR-21 reporter – qHTS Assay for Modulators of miRNAs and/orActivators of miR-21; HeLa miR-21 FLuc reporter, luciferase, 48 h; Potency, µM (highest dose often 38.3 µM), for the others: at the top dose activity change, positive = activation, most hits filed as activators; 340,000 tested, under 10 active; AID 2288, 2010;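 also: % of control where 0% means no effect; miR-21 action dims this reporter so a rising signal means less miR-21 action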
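HeLa miR-21-FLuc reporter line, endogenous miR-21; 2000 cells/well in DMEM/10% FBS; compound titration up to ~40uM final, 48 h, 37 degree Celsius; luciferase detection reagent, 15 min lysis, CCD luminescence.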
JMJD2E inh – qHTS Assay for Inhibitors of Human Jumonji Domain Containing 2E (JMJD2E). AID 2147, 2009. JMJD2E catalytic domain, FDH-coupled NADH fluorescence (FDH is formaldehyde dehydrogenase). Potency, µM (series often up to 57.1 µM), without a hit: at the top dose activity change, negative = inhibition, usual class: inhibitors. 230,000 tested, 1.6% active; active = well fitted inhibition curve with a large enough effect, not every such curve was filed as active; inconclusive = small, poorly fitted or top-dose-only effect, or another doubt; inactive = no such curve, though single readings can be large or run the other way;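 also: potency is read from the fitted curve at half-maximal effect; 0% = wells with enzyme and -100% = buffer wells without enzyme; nearly all actives have a fitted effect of over 50% in size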
Target sequence (B2RXH2 1-337 limits assumed): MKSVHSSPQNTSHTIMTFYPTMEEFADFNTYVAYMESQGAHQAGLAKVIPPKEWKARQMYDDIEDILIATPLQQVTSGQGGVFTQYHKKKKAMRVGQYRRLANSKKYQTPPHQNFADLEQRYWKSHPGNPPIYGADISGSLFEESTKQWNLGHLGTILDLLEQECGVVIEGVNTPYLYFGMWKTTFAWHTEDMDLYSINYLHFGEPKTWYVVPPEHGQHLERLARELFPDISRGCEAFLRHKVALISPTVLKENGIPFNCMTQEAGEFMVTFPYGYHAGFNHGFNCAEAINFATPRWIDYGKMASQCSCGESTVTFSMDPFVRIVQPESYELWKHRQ
LMNA splice mod – qHTS Assay for Modulators of Lamin A Splicing. HeLa LMNA splicing GFP/RFP minigene ratio, 48 h. Potency, µM (series often up to 46.1 µM), for the others: top-dose ratio change, negative = inhibition, most hits filed as inhibitors. 200,000 tested, 0.01% active. AID 1487, 2009; active = well fitted inhibition curve with a large enough effect in the signal ratio, with a control signal flat, not every such curve was filed as active; inconclusive = small, poorly fitted or top-dose-only effect, or effect the other way, or a change in a side signal; the % refers to the signal ratio; also: potency is read from the fitted curve at half-maximal effect; % is scaled to controls: 0 for no effect and ±100 for the full control effect
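S3 HeLa stable clones carrying a lamin A-EGFP splicing minigene plus DsRed2 were seeded at 600 cells/well in Opti-MEM with 2% FBS, pin-dosed and incubated 48 h at 37°C. Acumen cytometry (488 nm) gave the GFP/RFP total-intensity ratio.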
ALDH1A1 inh – qHTS Assay for Inhibitors of Aldehyde Dehydrogenase 1 (ALDH1A1); Aldehyde dehydrogenase 1A1 (Homo sapiens), P00352; Purified ALDH1A1, NADH fluorescence, propionaldehyde substrate; Potency, µM (series often up to 75.3 µM), without a hit: at the top dose activity, negative = inhibition, usual class: inhibitors; 220,000 tested, 7.3% active; active = well fitted inhibition curve with a large enough effect, not every such curve was filed as active; inconclusive = small, poorly fitted or top-dose-only effect, or another doubt; inactive = no such curve, though single readings can be large or run the other way;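 also: potency is read from the fitted curve at half-maximal effect; plate controls were no enzyme wells and a reference inhibitor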
G9a inh – qHTS Assay for Inhibitors of Histone Lysine Methyltransferase G9a | G9a H3K9 monomethylation, AlphaScreen, 2 h | Potency, µM (doses to about 102 µM), for the others: at the top dose activity, negative = inhibition, hits mostly inhibitors | 350,000 tested, 8.8% active | AID 504332, 2011; also: potency is read from the fitted curve at half-maximal effect; % is scaled to controls: 0 for no effect and ±100 for the full control effect; nearly all actives have a fitted effect of over 75% in size
Target sequence (Q96KQ7 913-1193 limits assumed): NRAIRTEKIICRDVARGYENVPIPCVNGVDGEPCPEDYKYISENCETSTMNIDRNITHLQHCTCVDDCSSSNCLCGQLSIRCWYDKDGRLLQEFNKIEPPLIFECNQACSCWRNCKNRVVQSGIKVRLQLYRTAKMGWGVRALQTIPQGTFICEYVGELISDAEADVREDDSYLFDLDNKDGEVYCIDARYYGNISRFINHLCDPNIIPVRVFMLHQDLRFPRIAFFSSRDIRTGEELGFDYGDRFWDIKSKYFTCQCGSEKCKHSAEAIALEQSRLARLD
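Enzyme 20 nM + cpd, 15 min RT; add b-H3K9 pep 500 nM / SAM 20 uM; 2 h RT; anti-H3K9me1 Ab 0.5 ug/mL + SA donor / anti-rabbit acceptor beads 20 ug/mL each, 10 min; AlphaScreen read.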
* = called active by the depositor; ? = inconclusive; . = no result given; [ ] = another dose, or the depositor's remark. Most compounds without a hit are left out; they make up all but 13% or so of the library. Unless noted, calls follow the shape of the dose curve; as a rule, active = well fitted curve in the direction sought with a large enough effect; inconclusive = small, poorly fitted or top-dose-only effect, or another doubt; inactive = no such curve, though single readings can be large; an effect the other way counts as inactive or inconclusive.

SMILES | Sfp inh | miR-21 reporter | JMJD2E inh | LMNA splice mod | ALDH1A1 inh | G9a inh
NS(=O)(=O)c1ccc(CNC(=O)Cc2c(F)cccc2Cl)cc1 | 1% | 0% | 2% | . | 2% | .
COc1ccc(CN2CCN(Cc3ccc(Br)cc3)CC2)c(OC)c1OC | 79µM* | 13% | . | . | . | 2.2µM*
COc1ccc(S(=O)(=O)N2CCOCC2)cc1NC(=O)c1cc2ccccc2o1 | . | . | . | . | . | 45µM*
CCN(CC)S(=O)(=O)c1ccc(C(=O)NCCSc2c(-c3ccc(C)cc3)[nH]c3ccccc23)cc1 | . | 18% | . | . | . | -8%[59 µM]
CN(C(=O)CC1C(=O)NCCN1Cc1ccccc1C(F)(F)F)C1CCOCC1 (stereo unspecified) | 12% | 0% | . | . | . | -3%[0.501 µM]
N=c1oc2ccc3ccccc3c2cc1C(N)=S | ? | 0% | -13% | . | ? | 20µM*
O=C(NCCc1ccccc1)c1c[nH]c2ccc(S(=O)(=O)Nc3ccccc3F)cc2c1=O | . | 7% | . | . | . | -3%[59 µM]
COc1ccc(OC)c(/C=N/NC(=O)c2cc[n+](CC(=O)c3ccccc3)cc2)c1 | 3% | -2% | -21% | 2% | -8% | 79µM*
CCOC(=O)c1c(NC(=O)CSc2nc3ccccc3[nH]2)sc2c1CC(C)(C)NC2(C)C | . | . | . | . | . | 40µM*
Cc1ccccc1Cn1cc(NC(=O)c2cc(C3CC3)on2)cn1 | 5% | 0% | ? | . | . | 40µM*
CC(O)CN(C)C (stereo unspecified) | 29% | . | . | . | . | -28%[12.7 µM]
O=C(c1ccco1)N1N=C(c2cccs2)CC1c1ccco1 (stereo unspecified) | 7% | 4% | -2% | 9%[46 µM] | 7% | .
COCCCN1C(=O)C(=O)/C(=C(/O)c2ccc(OC(C)C)cc2)C1c1ccc(O)c(OC)c1 (stereo unspecified) | 15% | -2% | -1% | 0% | -2% | 56µM*
Clc1cnc(N/N=C/c2cccs2)c(Cl)c1 | -11% | -51% | -9% | 8% | 7% | 36%
COc1ccc(CNC(=O)CSc2ccsc2[N+](=O)[O-])cc1 | 17% | -57% | -6% | . | 14µM* | ?
CC(=O)Nc1ccc(NC(=O)C(Sc2ccccc2)c2ccccc2)cc1 (stereo unspecified) | 10% | -9% | -4% | . | . | -11%[12.7 µM]
Cc1c(C)c2c(c(C)c1O)CCC(C)(C(=O)O)O2 (stereo unspecified) | . | . | . | . | . | 14µM*
COCCCNc1c2c3c(cccc3[nH]c1=O)C(=O)c1ccccc1-2 | 79µM* | 6% | -12% | ? | ? | -11%
N[C@@H](CSCc1ccccc1)C(=O)O | . | . | . | . | 8%[13.5 µM] | .
COc1cccc(C(=O)NNC(=S)NC2CCCCC2)c1 | 4% | -57% | -5% | ? | 6% | 19%[59 µM]
Cc1cccc(N(CC(=O)N2CCCC2)S(C)(=O)=O)c1 | 1% | -2% | . | . | . | 0%[0.501 µM]
Clc1cccc(N/N=C/c2ccc(N3CCOCC3)cc2)c1 | 8% | -54% | -3% | 0% | ? | 32µM*
CN(C)c1ccc(/C=N/n2cnn(Cc3ccccc3Cl)c2=S)cc1 | -23% | -40% | ? | -6%[46 µM] | ? | 4.5µM*
N#CCCN(C(=S)Nc1ccc(S(=O)(=O)N2CCOCC2)cc1)c1ccccc1F | . | . | . | . | . | 45µM*
CCOC(=O)c1c(C)n(CCOc2ccccc2)c2ccc(O)cc12 | 71µM* | -2% | . | . | . | 4µM*
SMILES | Sfp inh | miR-21 reporter | JMJD2E inh | LMNA splice mod | ALDH1A1 inh | G9a inh
COC(=O)[C@@H]1CC[C@H](C)[C@@H](c2ccc(C)cc2)N1C(=O)c1ccc(/C=N\OC[C@@H]2O[C@H](c3ccccc3)C=C[C@@H]2Oc2ccc(OC)cc2)cc1 | 3% | . | . | . | 9%[13.5 µM] | .
CCC(C(=O)OCC(=O)NC(=O)c1ccccc1OC)c1ccccc1 (stereo unspecified) | . | . | . | . | . | 42%
Cc1nnc(NC(=O)C(=O)c2cc(C)n(-c3ccc(C)c(C)c3)c2C)s1 | . | 5% | . | . | . | -6%[59 µM]
Cc1c(C(=O)OC2CCCCC2)[nH]c2c1C(=O)CC(c1ccccc1)C2 (stereo unspecified) | . | 16% | . | . | . | 8%[59 µM]
Cc1nn(C(C)C(=O)NCCCN2CCCCCC2)c(=O)c2c1sc1ccccc12 (stereo unspecified) | 1% | -6% | . | . | . | 50µM*
CCCCN(CC)Cc1ccc(CNC(=S)Nc2c(C)cc(C)cc2C)o1 | 45µM* | 0% | -11% | . | -7% | ?
Cc1ccc(Cl)cc1-n1ncc2c(N3CCN(Cc4ccccc4)CC3)ncnc21 | . | ? | . | ? | . | 5%[59 µM]
Cc1cc(C)nc(NS(=O)(=O)c2ccc(NC(=O)C3(c4ccccc4)CCCC3)cc2)n1 | 12% | -1% | -10% | -7% | 21% | 56µM*
CC[C@H]1C2=C3C(CC[C@H]4C(OCc5ccc(F)cc5C(F)(F)F)OC[C@](C)([C@@H]34)N(C(=O)OC(C)(C)C)C2)C(COC(C)=O)C1COC(C)=O (stereo partly specified) | 2% | . | ? | . | -15% | .
Cn1c(-[n+]2c(-c3ccccc3)cc(-c3ccccc3)cc2-c2ccccc2)nc2cc([N+](=O)[O-])ccc21 | 22µM* | 28% | ? | ? | ? | 1.8µM*
O=C(CN1C(=O)NC2(CCOc3ccccc32)C1=O)c1ccc(Br)cc1 (stereo unspecified) | 0% | -1% | . | . | . | ?
COc1cc(C(=O)NCCOc2cc(C)cc(C)c2)cc(OC)c1OC | -3% | 18% | . | . | . | 15%
O=C(Nc1ccc(N2CCCCC2)cc1)c1ccc2ccccc2n1 | ? | -19% | -3% | . | -4% | 28µM*
CCOc1ccc(N2C(=O)CC(NCCNc3ccc(C(=O)c4cccs4)cc3)C2=O)cc1 (stereo unspecified) | 8% | 3% | ? | ? | 22µM* | .
Cc1ccc(NC(=O)N2CCN(c3nnc(C)c4c(C)n(-c5ccc(Cl)cc5)nc34)CC2)c(C)c1 | . | 2% | . | -12%[46 µM] | . | 16%[59 µM]
COC(=O)c1cccc(-n2nnnc2SCC(=O)Nc2cc(C)on2)c1 | -12% | 0% | 7% | 2% | 11µM* | 32%
O=C(Nc1cccc(-n2cnnn2)c1)c1ccc(OC(F)(F)F)cc1 | 11% | 4% | . | . | . | 17%
Cc1nnc(NC(=O)C2CCN(c3nnnn3-c3ccccc3)CC2)s1 | 17% | -3% | 1% | 3% | 20µM* | ?
CCN(C(=O)CSc1nnc2ccccn12)c1c(N)n(Cc2ccccc2)c(=O)[nH]c1=O | -17% | -3% | ? | -11% | -2% | 50µM*
COc1ccccc1CN1CCC(CNS(=O)(=O)c2cc(-c3onc(C)c3C)ccc2OC)CC1 | -1% | -10% | . | . | . | 1%[59 µM]
Cc1ccc2[nH]c(=O)c(C(c3nnnn3C3CCCC3)N3CCCc4ccccc43)cc2c1 (stereo unspecified) | 8.9µM* | -10% | ? | -14% | 14µM* | ?
Cc1cc(C)c(C)c(OCCN2CCOCC2)c1 | 0% | -4% | . | . | . | 79µM*
